Shown are actives, neighbours in structure and some others; about 21% of the full set was active somewhere.
Sm TGR block: inhibitors of Schistosoma mansoni thioredoxin glutathione reductase; Q962Y6; purified TGR, DTNB reduction, TNB absorbance 405 nm; Potency, µM (titrated, usually from 114 µM), most hits filed as inhibitors; 3% of 360,000 active; AID 485364; further: nearly all actives have a fitted effect of over 60% in size
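Kinetic colorimetric format: TGR-catalysed, NADPH-driven DTNB reduction monitored via TNB absorbance. Enzyme dispensed at 20 nM; compound exposure 15 min at room temperature before reaction start.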
Pf growth 96h: inhibits malaria parasite growth, 96 h. P. falciparum luciferase reporter growth, 96 h. Potency, µM (highest dose often 28.7 µM), usual class: inhibitors. 6.9% of 320,000 active
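96 h incubation, 37 C, 5% CO2, of luciferase-reporter P. falciparum-infected RBCs (2% hematocrit, 0.05% parasitemia final) with test compounds; endpoint luminescence.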
Shiga toxin inh: inhibitors of Shiga toxin in Vero cells | AID 2315 | inhibition, % at 38.7 µM | 9.2% of 290,000 active | Vero cells, Shiga toxin protein synthesis inhibition reporter; in the data active means inhibition mostly above about 28%, no sharp cut-off; inactive means mostly below about 43%
NS1 inh: blocks influenza NS1 protein function | 0.4% of 270,000 active | Potency, µM (top dose mostly 46.1 µM); calls by dose curve; further: actives are rising curves; nearly all actives have a fitted effect of over 50% in size
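Recovery from NS1-induced slow growth read by OD600 in budding yeast switched to galactose assay medium (pH 6.0, -URA) at 1:100 dilution. Compound 23 nl per well; the matching strain lacking NS1 serves as control.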
Pf growth 48h: P. falciparum growth inhibition at 48 hours (one generation); P. falciparum luciferase growth in erythrocytes, 48 h; Potency, µM (doses to about 28.7 µM), hits mostly inhibitors; 5.9% of 310,000 active; AID 504832
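First compound was added to culture medium, then infected red cells at 0.1% parasitemia and 2% hematocrit (final). After incubation at 37 C under 5% CO2, luciferase detection reagent was dispensed and light output recorded.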
Cycloheximide cs: affects cycloheximide protein synthesis inhibition readout, counter-screen. cell reporter, cycloheximide protein synthesis inhibition counterscreen. max response, %. 12% of 300,000 active. AID 2314; in the data active means max response mostly above about 13%, no sharp cut-off; inactive means mostly below about 14%; further: read at 38.3 µM for the half of the compounds with a filed dose
Of the large screens only hits and unclear results are named; the others gave an inactive call. Unless noted, the call rests on the fitted dose curve; in most records, active means well fitted curve in the direction sought with a large enough effect; inconclusive means small, poorly fitted or top-dose-only effect, or another doubt; inactive means no such curve, though single readings can be large; an effect the other way counts as inactive or inconclusive.

CC(C)(C)OC(=O)N1Cc2ccccc2C[C@H]1C(=O)N1CCC[C@H]1C(=O)O	none
CCOc1ccccc1N(C(=O)CNS(=O)(=O)c1ccccc1)C(CC)C(=O)NCc1ccco1 (stereo not drawn)	Sm TGR block inconclusive, Pf growth 96h 7.4µM (no result: Pf growth 48h)
Clc1ccc(SCc2cc(-c3ccccc3)no2)cc1	Pf growth 48h inconclusive
CN(C)c1cccc(C(=O)OCC(=O)Nc2ccccc2-c2ccccc2)c1	Pf growth 96h inconclusive, Pf growth 48h inconclusive
Cc1cc(C)cc(OCC(=O)NC2CCCc3ccccc32)c1 (stereo not drawn)	Pf growth 96h 8.28µM, Pf growth 48h inconclusive
CC1(C)CCc2cc(-c3ccn(S(=O)(=O)c4ccccc4Cl)n3)ccc2O1	Pf growth 96h inconclusive, Pf growth 48h inconclusive, Cycloheximide cs 16
Cc1ccc(C)n1-n1c(C)nc2sc3c(c2c1=O)CCCCC3	Pf growth 96h 12µM, Pf growth 48h 12µM
CN(C)C(=O)c1cc(C(=O)c2ccccc2)c[nH]1	Cycloheximide cs 18.4
CN(C)c1ccc(/C=N/NC(=O)CNC(=O)c2ccncc2)cc1	none
CC(C)c1nnc(NC(=O)c2cnccn2)s1	Shiga toxin inh 38.1, Cycloheximide cs 16.6
COc1cc(OC)c(OC)cc1CNC(=O)c1ccc(S(=O)(=O)N2CC(C)OC(C)C2)cc1 (stereo not drawn)	Pf growth 96h 10µM, Pf growth 48h inconclusive (no result: Shiga toxin inh, NS1 inh, Cycloheximide cs)
CCOC(=O)C1CCN(Cc2nc3ccccc3c(=O)n2-c2ccc(F)cc2)CC1	Pf growth 96h inconclusive (no result: Pf growth 48h)
COC(=O)C(C)n1nnc2sc(-c3ccccc3)cc2c1=O (stereo not drawn)	Shiga toxin inh 113.4, Cycloheximide cs 40.0 (no result: NS1 inh)
CCOC(=O)c1c(-c2ccccc2)csc1NC(=O)C(C)NCc1ccco1 (stereo not drawn)	Pf growth 96h 13µM, Pf growth 48h inconclusive
Fc1ccccc1-c1nc(-c2ccc(Br)o2)no1	Shiga toxin inh 85, Cycloheximide cs 57
O=C(O)c1cnn(-c2nc(-c3ccc(F)cc3)cs2)c1C(F)(F)F	Shiga toxin inh 73
CCCCCCCCCCCCCCCCCC(=O)OCC(C)O (stereo not drawn)	none (no result: Sm TGR block, NS1 inh)
Cc1ccc(S(=O)(=O)NCC(C)NS(=O)(=O)c2ccc(C)cc2)cc1 (stereo not drawn)	none
CCc1ccc(-n2cc(-c3ccc(F)cc3)[n+]3c2SCCC3)cc1	Pf growth 96h inconclusive, Pf growth 48h 1.47µM
O=C(NCC(=O)N1CCCCCC1)c1ccc(Cl)cc1	Shiga toxin inh 65, Cycloheximide cs 29
COc1ccc(NC(=O)N2CCN(C(=O)c3ccco3)CC2)c(OC)c1	Pf growth 96h inconclusive
COc1ccc(/C(C#N)=C/c2ccccn2)cc1	Shiga toxin inh 110, Cycloheximide cs 60
Cc1cc(SCC(=O)OCC(=O)N2CCCC2=O)c(C)cc1Br	none (no result: Shiga toxin inh, NS1 inh, Cycloheximide cs)
COc1ccc(/C=C2/Sc3ccc(C(=O)NCCN4CCCCCC4)cc3NC2=O)cc1	Pf growth 96h inconclusive, Pf growth 48h 9.3µM
CCOc1ccccc1/C=C/C(=O)NCC(=O)N1CCC(N(C)C2CCCCC2C)CC1 (stereo not drawn)	Sm TGR block 6.3µM, Pf growth 48h inconclusive
O=C(c1ccccc1Cc1ccccc1)N1CCN(S(=O)(=O)c2ccccc2[N+](=O)[O-])CC1	Pf growth 96h 13µM, Pf growth 48h inconclusive (no result: Shiga toxin inh, NS1 inh, Cycloheximide cs)
CC(C)(C)[C@H]1C=C(C(N)=O)O[C@@H](OCc2ccc(CO)cc2)C1	Cycloheximide cs 13.5
COc1cccc(C2c3[nH]c4ccccc4c3C[C@H]3C(=O)N(C4CC4)CC(=O)N23)c1 (stereo partly drawn)	Pf growth 96h 1.9µM, Pf growth 48h 3.3µM
Cc1cc(/C=N/Nc2nc(N)ncc2[N+](=O)[O-])c(C)n1-c1ccccc1F	none
O=C(/C=C/c1ccco1)NCCCN1CCN(CCCNC(=O)/C=C/c2ccco2)CC1	none
Cc1ccc(C2=NNC(=Nc3ccc(F)cc3)SC2)cc1	Pf growth 96h inconclusive, Shiga toxin inh 84, Pf growth 48h inconclusive, Cycloheximide cs 26 (no result: NS1 inh)
COc1ccccc1CNS(=O)(=O)c1c(C(=O)N2CCCC2)c(C)n(C)c1C	none
Cc1c(Cl)cccc1NC(=O)Cn1nnc(-c2nc(-c3ccccc3)no2)c1N	none (no result: Pf growth 96h, Shiga toxin inh, NS1 inh, Pf growth 48h, Cycloheximide cs)
CC(C)C(NC(=O)CCNC(=O)c1ccccc1Cl)c1nc2ccccc2[nH]1 (stereo not drawn)	Pf growth 48h inconclusive (no result: Shiga toxin inh, NS1 inh, Cycloheximide cs)
COc1ccc(CNc2ncnc3onc(-c4ccc(F)cc4)c23)cc1	none (no result: Pf growth 96h, Shiga toxin inh, NS1 inh, Pf growth 48h, Cycloheximide cs)
O=C(Nc1nnc(C2CC2)s1)c1cccnc1Oc1ccc(Cl)cc1	none
CC(C)C(=O)Nc1ccc(NC(=O)CCc2ccccc2)cn1	Pf growth 96h inconclusive
O=C(NC1CC1)C1=C[C@@H](C2CCCCC2)C[C@@H](OCc2ccc(CO)cc2)O1	Pf growth 96h inconclusive, Pf growth 48h inconclusive
Cc1nc(-c2ccccn2)sc1C(=O)O	none (no result: NS1 inh)
COc1cc(Cl)c(C)cc1NC(=O)c1nn(-c2ccc(C)cc2)c(=O)n(C)c1=O	none (no result: Pf growth 96h, Shiga toxin inh, NS1 inh, Pf growth 48h, Cycloheximide cs)
NC(=S)Nc1cccc2cn[nH]c12	none (no result: NS1 inh)
O=C(CCC1N=C2c3ccccc3N=C(SCc3ccccc3F)N2C1=O)NCc1ccc(F)cc1 (stereo not drawn)	none (no result: Pf growth 96h, Shiga toxin inh, NS1 inh, Pf growth 48h, Cycloheximide cs)
COC(=O)C1=C(C)NC2=C(C(=O)CC(C)(C)C2)C1c1ccsc1 (stereo not drawn)	Pf growth 96h inconclusive, Pf growth 48h inconclusive
CC(Oc1ccccc1F)C(=O)NNC(=O)CC(C)c1ccccc1 (stereo not drawn)	none (no result: Shiga toxin inh, NS1 inh, Cycloheximide cs)
OC(c1ccccc1)C1CN(Cc2ccccc2)CCC1(O)c1ccccc1 (stereo not drawn)	Sm TGR block 20µM, Pf growth 48h 0.74µM
Cc1ccc(NC(=O)Nc2ccccc2C(=O)NCc2ccccc2)cc1	none (no result: Pf growth 48h)
Cc1ccc(C)n1-c1ccc(C(=O)N2CCOCC2)cc1	Sm TGR block 8.9µM, NS1 inh inconclusive
COc1ccc(C(=O)Nc2nc(C)cc(C)n2)cc1	Sm TGR block 22µM
CC1=C(C(=O)OC2CCCC2)C(c2coc3ccccc3c2=O)C2=C(CC(C)(C)CC2=O)N1 (stereo not drawn)	Pf growth 96h inconclusive, Pf growth 48h 4.1µM
CCN(CC)C(=O)CC(c1ccc2c(c1)OCO2)c1c(OC)cc(OC)c2ccc(=O)oc12 (stereo not drawn)	Pf growth 96h 10.4µM, Pf growth 48h 8.28µM
CC(C)NC(=O)c1cc2n(n1)C(C(F)(F)F)CC(c1ccco1)N2 (stereo not drawn)	Pf growth 48h inconclusive (no result: NS1 inh)
COc1ccc(NC(=O)c2ncoc2-c2ccco2)cc1Cl	none (no result: Pf growth 96h, Shiga toxin inh, NS1 inh, Pf growth 48h, Cycloheximide cs)
CCOC(=O)c1cc(-c2ccccc2)n(CC(=O)NC2CCC(C)CC2)c1C (stereo not drawn)	none (no result: Pf growth 96h, Shiga toxin inh, NS1 inh, Pf growth 48h, Cycloheximide cs)
COc1ccc(-c2cc(C(F)(F)F)nc(SCCC(=O)Nc3cc(C)on3)n2)cc1	none (no result: Pf growth 96h)
CN(C)c1ccc(/C=C/c2ccc3ccccc3n2)cc1	Sm TGR block inconclusive, Pf growth 96h inconclusive
Fc1ccc(N2CN(Cc3cccnc3)CNC2=S)cc1	none
OCC1(CCOc2ccccc2)CCN(Cc2ccncc2)CC1	Sm TGR block inconclusive, Pf growth 96h inconclusive, Pf growth 48h inconclusive
Cc1nn(C)cc1CNCc1ccc(OCC(O)CN(C)Cc2ccccc2)cc1 (stereo not drawn)	Pf growth 48h inconclusive

Compound activity as filed in PubChem BioAssay.
